Laboratory results reported in the supplement of paper PMC6089552.
Screen size: about 3,200 compounds; about 300 (9.4%) showed activity. Shown is part of a subset that was picked to be rich in actives.

Tested on: A673/TR/shEF
Assay: cell viability (LOESS-normalised, relative to median of negative controls) (log2 ratio); higher = more viable cells (less compound effect), active = hit call of the paper (over 3 MAD below the median)
Settings: treatment time: 72 h
Method in brief: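 Doxycycline, present or absent from 24 h before compounds, was used to induce EWS-FLI1 shRNA knockdown in A673/TR/shEF Ewing sarcoma cells at 1,500 per well in 384-well plates. Cells then received library compounds at two or more concentrations, or DMSO controls, for three days. Viability was measured by CellTiter-Glo luminescence on an Envision reader, and per-plate LOESS correction, division by the negative-control median and log2 transformation followed.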

[1] = 0.25 µM, library screen: screen1, EWS-FLI1 expression: high (no doxycycline)
[2] = 0.25 µM, library screen: screen1, EWS-FLI1 expression: low (doxycycline-induced shRNA knockdown)
[3] = 2.5 µM, library screen: screen1, EWS-FLI1 expression: high (no doxycycline)
[4] = 2.5 µM, library screen: screen1, EWS-FLI1 expression: low (doxycycline-induced shRNA knockdown)
[5] = 0.103 µM, library screen: screen3, EWS-FLI1 expression: high (no doxycycline)
[6] = 0.103 µM, library screen: screen3, EWS-FLI1 expression: low (doxycycline-induced shRNA knockdown)
[7] = 0.308 µM, library screen: screen3, EWS-FLI1 expression: high (no doxycycline)
[8] = 0.308 µM, library screen: screen3, EWS-FLI1 expression: low (doxycycline-induced shRNA knockdown)
[9] = 0.926 µM, library screen: screen3, EWS-FLI1 expression: high (no doxycycline)
[10] = 0.926 µM, library screen: screen3, EWS-FLI1 expression: low (doxycycline-induced shRNA knockdown)
[11] = 2.8 µM, library screen: screen3, EWS-FLI1 expression: high (no doxycycline)
[12] = 2.8 µM, library screen: screen3, EWS-FLI1 expression: low (doxycycline-induced shRNA knockdown)
[13] = 8.3 µM, library screen: screen3, EWS-FLI1 expression: high (no doxycycline)
[14] = 8.3 µM, library screen: screen3, EWS-FLI1 expression: low (doxycycline-induced shRNA knockdown)
[15] = 25 µM, library screen: screen3, EWS-FLI1 expression: high (no doxycycline)
[16] = 25 µM, library screen: screen3, EWS-FLI1 expression: low (doxycycline-induced shRNA knockdown)
[17] = 0.25 µM, library screen: screen2, EWS-FLI1 expression: high (no doxycycline)
[18] = 0.25 µM, library screen: screen2, EWS-FLI1 expression: low (doxycycline-induced shRNA knockdown)
[19] = 2.5 µM, library screen: screen2, EWS-FLI1 expression: high (no doxycycline)
[20] = 2.5 µM, library screen: screen2, EWS-FLI1 expression: low (doxycycline-induced shRNA knockdown)
[21] = 0.025 µM, library screen: screen1, EWS-FLI1 expression: high (no doxycycline)
[22] = 0.025 µM, library screen: screen1, EWS-FLI1 expression: low (doxycycline-induced shRNA knockdown)
[23] = 25 µM, library screen: screen1, EWS-FLI1 expression: high (no doxycycline)
[24] = 25 µM, library screen: screen1, EWS-FLI1 expression: low (doxycycline-induced shRNA knockdown)

Measured: cell viability (log2)

CC1=C(C(=O)Nc2ccccc2Cl)C(c2ccccc2Cl)NC(=S)N1 (stereo not given)
inactive: [1] 0.0969 | [2] 0.0233 | [3] 0.106 | [4] 0.0823

CCc1c(C)c(C#N)c2nc3ccccc3n2c1-n1ccnc1C
inactive: [1] 0.109 | [2] 0.0379 | [3] 0.104 | [4] 0.136

CC(=O)Oc1ccc2c(c1)CC[C@@H]1[C@@H]2CC[C@]2(C)[C@@H](O)CC[C@@H]12
inactive: [1] 0.103 | [2] -0.00729 | [3] 0.0771 | [4] 0.0723

COc1c(O)cc(O)c2c(=O)c(-c3ccc(O)cc3)coc12
inactive: [1] 0.0728 | [2] 0.0747 | [3] 0.145 | [4] 0.165

COc1c/c(=C2\C=c3ccccc3=N2)[nH]/c1=C\c1[nH]c(C)cc1C
active: [7] -0.218 | [8] -0.107 | [9] -0.709 | [10] -0.236 | [11] -2.64 | [12] -1.14 | [13] -3.15 | [14] -1.55 | [15] -4.31 | [16] -2.5
inactive: [5] -0.00852 | [6] -0.0389

COc1nc(N/N=C/c2ccccc2F)nc(N2CCCCC2)n1
inactive: [1] 0.0265 | [2] 0.00454 | [3] 0.104 | [4] -0.0151

NC(Cc1ccc(F)cc1)C(=O)O (stereo not given)
inactive: 0.025 µM, library screen: screen2, EWS-FLI1 expression: high (no doxycycline) 0.118 | 0.025 µM, library screen: screen2, EWS-FLI1 expression: low (doxycycline-induced shRNA knockdown) 0.0851 | [1] 0.119 | [2] 0.172 | [17] 0.158 | [18] 0.0689 | [3] 0.144 | [4] 0.0179 | [19] 0.2 | [20] 0.0773 | 25 µM, library screen: screen2, EWS-FLI1 expression: high (no doxycycline) 0.0209 | 25 µM, library screen: screen2, EWS-FLI1 expression: low (doxycycline-induced shRNA knockdown) 0.0999

CSCCC(NC=O)C(=O)NC(C)C(=O)O (stereo not given)
inactive: [1] 0.11 | [2] 0.0779 | [3] 0.177 | [4] 0.154

O=C1c2ccc(O)c(O)c2C(=O)c2c(O)ccc(O)c21
inactive: [1] 0.0226 | [2] 0.0878 | [3] 0.117 | [4] -0.00838

O=C1c2c(O)ccc(O)c2C(=O)c2c(NCCNCCO)ccc(NCCNCCO)c21
active: [5] -0.962 | [6] -0.246 | [1] -1.93 | [2] -0.576 | [17] -2.25 | [18] -0.221 | [7] -1.25 | [8] -0.351 | [9] -1.51 | [10] -0.325 | [3] -4.22 | [4] -3.67 | [19] -2.87 | [20] -0.985 | [11] -2.02 | [12] -0.758 | [13] -3.96 | [14] -3.09 | [15] -4.26 | [16] -4.25

O=C1c2cccc(O)c2C(=O)c2c(O)cccc21
inactive: [1] 0.127 | [2] 0.109 | [3] 0.149 | [4] 0.271

NC(N)=NCCC[C@H](N[C@H](CCC(=O)O)C(=O)O)C(=O)O
inactive: [1] 0.0848 | [2] 0.0238 | [3] 0.123 | [4] 0.0291

C=CC(=O)c1ccc2ccccc2c1
active: [3] -0.264 | [23] -0.287
0.279: [21]
0.286: [1]
inactive: [22] 0.0903 | [2] 0.00371 | [4] 0.198 | [24] -0.0301

O=P(O)(O)C(O)c1ccc2ccccc2c1 (stereo not given)
inactive: [21] 0.0997 | [22] 0.0649 | [1] 0.143 | [2] -0.0248 | [3] 0.0554 | [4] 0.0311 | [23] 0.0292 | [24] 0.0551

C/C(=C\C(=O)Nc1ccccc1C(=O)O)c1ccc2ccccc2c1
inactive: [5] 0.0459 | [6] 0.0279 | [7] -0.00745 | [8] -0.00325 | [9] -0.0219 | [10] 0.0436 | [11] 0.00499 | [12] -1.3e-05 | [13] -0.0171 | [14] 0.0177 | [15] 0.0665 | [16] 0.0416

NC(=O)c1cc[n+](CC2=C(C(=O)O)N3C(=O)[C@@H](NC(=O)C(c4ccccc4)S(=O)(=O)O)[C@H]3SC2)cc1 (stereo not given in full)
inactive: [1] -0.0396 | [2] 0.081 | [3] -0.00797 | [4] 0.0119

CN1CCN(c2nc3ccccn3c(=O)c2/C=C2\SC(=S)N(C)C2=O)CC1
inactive: [1] 0.017 | [2] -0.00298 | [3] 0.0372 | [4] -0.00837

COc1ccc(-c2cc(=O)c3c(O)c(OC)c(OC4OC(COC5OC(C)C(O)C(O)C5O)C(O)C(O)C4O)cc3o2)cc1 (stereo not given)
inactive: [1] 0.0877 | [2] 0.0838 | [3] 0.171 | [4] 0.116

COc1ccc(-c2cc(=O)c3c(O)c(OC)c(OC)cc3o2)cc1O
inactive: [1] -0.076 | [2] -0.0378 | [4] -0.145
active: [3] -0.654

COc1ccc(-c2cc(=O)c3c(O)cc(O[C@@H]4O[C@H](CO[C@@H]5O[C@@H](C)[C@H](O)[C@@H](O)[C@H]5O)[C@@H](O)[C@H](O)[C@H]4O)cc3o2)cc1O
active: [1] -0.0892 | [3] -0.0968
inactive: [2] 0.0382 | [4] 0.0709

COc1ccc(-c2cc(=O)c3c(O)cc(O)cc3o2)cc1O
inactive: [1] -0.0193 | [2] -0.536 | [3] -0.0793 | [4] 0.0681

COc1ccc(-c2cc(=O)c3c(O)cc(O[C@@H]4O[C@H](CO[C@@H]5O[C@@H](C)[C@H](O)[C@@H](O)[C@H]5O)[C@@H](O)[C@H](O)[C@H]4O)cc3o2)cc1
inactive: [1] 0.0703 | [2] 0.0696 | [3] 0.0879 | [4] 0.0994

COc1cc(O)c2c(=O)cc(-c3ccc(OC)c(O)c3)oc2c1
inactive: [1] 0.0474 | [2] 0.00819 | [3] 0.132 | [4] 0.0369

COC(=O)C(O)[C@H]1C(C)(C)[C@@H](OC(C)=O)[C@@H]2CC3=C4CC(=O)O[C@@H](c5ccoc5)[C@]4(C)CCC3[C@@]1(C)C2=O (stereo not given in full)
inactive: [1] 0.11 | [2] 0.119 | [3] 0.15 | [4] 0.0885

CC(=O)O[C@H]1CC[C@@]2(C)C(=CC[C@H]3[C@@H]4CC[C@H]([C@H](C)CCCC(C)C)[C@@]4(C)CC[C@@H]32)C1
inactive: [1] 0.0694 | [2] 0.0487 | [3] 0.14 | [4] 0.0189

O=C(O)C1CC(C2CCCCN2)CN2CCCCC12 (stereo not given)
inactive: [1] 0.039 | [2] 0.0346 | [3] 0.146 | [4] 0.0208

CC(N)=NCCC[C@H](N)C(=O)O
inactive: [17] 0.0627 | [18] 0.0753 | [19] -0.0275 | [20] 0.0731

COc1ccccc1CNC(=O)CN(c1ccc(Cl)cc1)S(C)(=O)=O
inactive: [1] -0.0129 | [2] 0.0689 | [3] 0.0751 | [4] 0.0379

C=C1CCC(C2CC(=O)OC2=O)C(=O)CCC2C1CC2(C)C (stereo not given)
inactive: [1] 0.1 | [2] 0.128 | [3] 0.0855 | [4] 0.0593

Cc1nnc(SCC(=O)N2c3ccccc3-c3c(ssc3=S)C2(C)C)s1
inactive: [1] 0.0582 | [2] 0.0648 | [3] 0.115 | [4] 0.255

CC(C)=CCC/C(C)=C/C=C/C(C)=C/C=C/C(C)=C/C=C/C=C(C)/C=C/C=C(C)/C=C/C=C(\C)CCC=C(C)C
inactive: [1] 0.149 | [2] 0.105 | [3] 0.156 | [4] 0.123

CC(=O)O[C@@H]1CC2C(C)(C)C=CC(=O)[C@]2(C)C2CC[C@@]3(C)[C@H](c4ccoc4)OC(=O)C4OC43[C@@]21C (stereo not given in full)
inactive: [1] 0.059 | [2] 0.0804 | [3] 0.118 | [4] 0.149

NC1(C(=O)O)CCCCC1
inactive: [17] 0.0492 | [18] 0.114 | [19] -0.0212 | [20] 0.0608

NC1(C(=O)O)CCCC1
inactive: [1] 0.102 | [2] 0.137 | [3] 0.134 | [4] 0.192

NC1(C(=O)O)CC1
active: [17] -0.141 | [18] -0.0707
inactive: [1] 0.064 | [2] 0.0956 | [3] 0.122 | [4] 0.0925 | [19] 0.123 | [20] 0.0434

CN(C)C(=O)/C(=C\c1cccc(Br)c1)NC(=O)c1ccccc1
inactive: [1] 0.0622 | [2] 0.0915 | [3] 0.179 | [4] 0.181

O=C(O)c1cc2c(Cl)cc(Cl)cc2[nH]1
inactive: [1] 0.105 | [2] 0.0244 | [3] 0.0763 | [4] 0.0336

NCC1OC(OC2C(N)CC(N)C(OC3OC(CO)C(O)C(N)C3O)C2O)C(N)C(O)C1O (stereo not given)
inactive: [1] 0.0483 | [2] 0.0336 | [3] 0.164 | [4] 0.0237

COc1cc([S+](C)[O-])ccc1-c1nc2ncccc2[nH]1 (stereo not given)
inactive: [1] 0.101 | [2] 0.00949 | [3] 0.131 | [4] 0.0599

C[S+]([O-])c1ccc(-c2nc(-c3ccc(F)cc3)c(-c3ccncc3)[nH]2)cc1 (stereo not given)
active: [3] -0.235 | [23] -0.108
inactive: [22] 0.136 | [1] 0.263 | [2] 0.121 | [4] 0.238 | [24] 0.274
0.29: [21]

C/C1=C\CC(C)(C)/C=C\CC2(C)OC2CC1 (stereo not given)
inactive: [1] 0.0693 | [2] 0.00465 | [3] 0.118 | [4] 0.162
